Source: PubChem BioAssay (National Center for Advancing Translational Sciences (NCATS))
S2 tox – reduces viability in counter-screen for ATXN expression inhibitors | S2 cells (HEK-293 line with an ATXN2-luciferase reporter) viability, CellTiter-Fluor protease fluorescence, 24 h | Potency, µM (series often up to 56.7 µM), usual class: cytotoxic | 0.49% of 400,000 active; further: nearly all actives have a fitted effect of over 40% in size
HepG2 tox-1 – counter-screen for TGF-b inhibitors: cytotoxicity in HepG2 cells. AID 588856. Potency, µM (titrated, usually from 46.1 µM), most hits filed as cytotoxic. 0.76% of 410,000 active. HepG2 CAGA-GFP viability, ATP luminescence, 18 h
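CellTiter-Glo luminescence gave cytotoxicity after 18 hours at 37 degrees C. The cells were HepG2 CAGA-GFP in 1% FBS DMEM, stimulated with 500 pg/mL TGF-beta after compound addition. %Activity was normalised to no-cell wells (complete cell-killing) and DMSO (no toxicity), and curves were fitted and classified.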
ATXN2 expr inh – inhibitors of ATXN2 expression; HEK-293 ATXN2-luciferase reporter, luminescence, 24 h; Potency, µM (highest dose often 57 µM), usual class: inhibitors; 0.72% of 360,000 active; AID 1745845; further: nearly all actives have a fitted effect of over 55% in size
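ATXN2-luciferase reporter cells (luciferase flanked by upstream and downstream ATXN2 gene portions) were treated 24 h at 37 °C with compounds at up to 57 uM. SteadyGlo luminescence gave expression; GF-AFC fluorescence gave viability.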
GLP1R inv ag – GLP-1 receptor (human) inverse agonism. 1.6% of 410,000 active. HEK293 GLP-1R CRE-luciferase, luminescence, 24 h; GLP-1R form is constitutively active. Potency, µM (titrated, usually from 38.3 µM), actives largely listed as inhibitors. AID 624417; further: nearly all actives have a fitted effect of over 55% in size
Target sequence (P43220 whole entry, looked up): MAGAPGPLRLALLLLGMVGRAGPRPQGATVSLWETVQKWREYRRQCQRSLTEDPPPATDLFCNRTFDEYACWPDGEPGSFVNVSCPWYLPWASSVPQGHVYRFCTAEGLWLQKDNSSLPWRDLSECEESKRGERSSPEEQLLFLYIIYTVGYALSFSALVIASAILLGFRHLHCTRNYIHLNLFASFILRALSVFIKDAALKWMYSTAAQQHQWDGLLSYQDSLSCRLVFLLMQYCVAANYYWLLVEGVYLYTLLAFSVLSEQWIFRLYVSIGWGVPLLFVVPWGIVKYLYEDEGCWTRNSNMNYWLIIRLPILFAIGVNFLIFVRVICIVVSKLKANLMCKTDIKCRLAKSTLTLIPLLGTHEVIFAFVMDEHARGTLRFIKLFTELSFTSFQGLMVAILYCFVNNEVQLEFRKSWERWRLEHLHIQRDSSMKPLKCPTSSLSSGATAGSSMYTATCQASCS
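Inverse agonists were sought by their lowering of basal cAMP reporter luciferase output in HEK293 cells stably carrying constitutively active human GLP-1R, after 24 h compound treatment.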
TGFb SMAD3 inh – blocks TGF-b signaling | 1.2% of 410,000 active | Potency, µM (highest dose often 46.1 µM), most hits filed as inhibitors | HepG2 CAGA-GFP TGF-b/SMAD3 reporter, GFP fluorescence, 18 h; TGF-beta stimulated, 500 pg/mL final; further: nearly all actives have a fitted effect of over 65% in size
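Inhibition of TGF-beta-driven CAGA-GFP reporter expression in HEPG2 cells is measured by cellular GFP fluorescence after 18 h stimulation with 500 pg/mL recombinant TGF-beta in 1% FBS medium at 37 degrees C.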
GLP1R ag – activates the human GLP-1 receptor. P43220. HEK293 GLP-1R CRE-luciferase, luminescence, 4-6 h; cells express a hypersensitive GLP-1R form. Potency, µM (doses to about 45.6 µM), most hits filed as activators. 0.007% of 380,000 active
TGFb confirm – confirmation of TGF-b signaling inhibitors in HepG2 reporter cells | shares compounds with TGFb SMAD3 inh | HepG2 CAGA-GFP TGF-b reporter, GFP fluorescence, 18 h; cells stimulated with TGF-beta, 500 pg/mL | Potency, µM (doses to about 46.1 µM), usual class: inhibitors | 63% of 1,600 active; further: nearly all actives have a fitted effect of over 65% in size
HepG2 tox-2 – toxic to HepG2 cells in TGF-b counterscreen; shares compounds with TGFb SMAD3 inh; HepG2 CAGA-GFP viability, ATP luminescence, 18 h; cells stimulated with TGF-beta, 500 pg/mL; Potency, µM (top dose mostly 46.1 µM), actives largely listed as inhibitors; 27% of 1,600 active; further: nearly all actives have a fitted effect of over 70% in size
TGFb CCL64 inh – blocks TGF-b signaling in CCL64 reporter cells. shares compounds with TGFb SMAD3 inh. CCL64 CAGA-GFP reporter, TGF-b stimulated, GFP fluorescence, 18 h. Potency, µM (highest dose often 46.1 µM), most hits filed as inhibitors. 41% of 1,600 active. AID 720536; further: nearly all actives have a fitted effect of over 65% in size
TGFb COP inh – TGF-b inhibition validated with COP promoter; Potency, µM (doses to about 46.1 µM), usual class: inhibitors; HepG2 COP-GFP TGF-b reporter, GFP fluorescence, 18 h; cells stimulated by added recombinant TGF-beta; AID 720537; 3% of 1,600 active; shares compounds with TGFb SMAD3 inh; further: nearly all actives have a fitted effect of over 70% in size
Of the large screens only hits and unclear results are named; the others gave an inactive call (follow-up assays come after a bar, where shown). Rows were chosen to be rich in hits. Some 3.7% of all compounds tested hit in one or more screens of this group. The call rests on the fitted dose curve; in most records, active means well fitted curve in the direction sought with a large enough effect; inconclusive means small, poorly fitted or top-dose-only effect, or another doubt; inactive means no such curve, though single readings can be large; an effect the other way counts as inactive or inconclusive.

Cc1cc(C)c(N2CCN(S(=O)(=O)N3CCCCCC3)CC2)c(C)c1	GLP1R inv ag 10µM, TGFb SMAD3 inh inconclusive
Cc1ccccc1OCc1nc2c3cnn(-c4cccc(F)c4)c3ncn2n1	none (no result: S2 tox, ATXN2 expr inh, TGFb SMAD3 inh, GLP1R ag)
Cc1nc2ccccc2nc1N1CCCCC1	none
Cc1cccc(N2CCN(C(=O)c3ccc(S(=O)(=O)N(C)c4ccccc4)cc3)CC2)c1C	GLP1R inv ag 1µM, TGFb SMAD3 inh 5.6µM | TGFb confirm 9.2µM | HepG2 tox-2 inactive | TGFb CCL64 inh inconclusive | TGFb COP inh inactive
COc1ccc(CN2C[C@H]3CCCN3c3cc(Br)ccc3S2(=O)=O)cc1	S2 tox inconclusive, GLP1R inv ag 0.89µM, TGFb SMAD3 inh 10µM | TGFb confirm 8.2µM | HepG2 tox-2 inactive | TGFb CCL64 inh inconclusive | TGFb COP inh inactive
O=S(=O)(Nc1cc(Cl)ccc1-n1cncn1)c1cc(Br)ccc1Br	S2 tox inconclusive, ATXN2 expr inh inconclusive, GLP1R inv ag inconclusive, TGFb SMAD3 inh 10µM | TGFb confirm 21µM | HepG2 tox-2 inconclusive | TGFb CCL64 inh 21µM | TGFb COP inh inactive
Cc1c(/C=N\NC(=O)C2COc3ccccc3O2)c2ccccc2n1C (stereo not drawn)	S2 tox inconclusive, GLP1R inv ag inconclusive, TGFb SMAD3 inh 8.9µM, GLP1R ag inconclusive | TGFb confirm 5.8µM | HepG2 tox-2 inactive | TGFb CCL64 inh 6.5µM | TGFb COP inh inactive
CN1C(=O)c2ccccc2Sc2ccc(NC(=O)NCc3ccccc3Br)cc21	GLP1R inv ag inconclusive, TGFb SMAD3 inh inconclusive (no result: S2 tox, ATXN2 expr inh, GLP1R ag)
CC(C)C[C@H]1CN([C@@H](CC(C)C)CN2CCC[C@@H]2CN2C(=S)NC[C@@H]2Cc2ccc(O)cc2)C(=S)N1CCc1ccccc1	S2 tox inconclusive, ATXN2 expr inh inconclusive, GLP1R inv ag inconclusive, TGFb SMAD3 inh 10µM | TGFb confirm 13µM | HepG2 tox-2 inconclusive | TGFb CCL64 inh 16µM | TGFb COP inh inactive
CNC(=S)N/N=C/C1=CCC2CC1C2(C)C (stereo not drawn)	GLP1R inv ag inconclusive, TGFb SMAD3 inh 1.1µM | TGFb confirm inconclusive | HepG2 tox-2 inactive | TGFb CCL64 inh inconclusive | TGFb COP inh inactive
CCc1ccc(S(=O)(=O)Nc2c(NC3CCCCC3)c3ccccc3oc2=O)cc1	GLP1R inv ag inconclusive, TGFb SMAD3 inh 16µM | TGFb confirm inconclusive | HepG2 tox-2 inactive | TGFb CCL64 inh inactive | TGFb COP inh inactive
CC(=O)OC1CCC2(C)C(COc3ccc4ccc(=O)oc4c3)C(C)(O)CCC2C1(C)C (stereo not drawn)	GLP1R inv ag 11µM, TGFb SMAD3 inh inconclusive
CC(OC(=O)Cc1ccc(F)cc1)C(=O)NCc1ccc2c(c1)OCO2 (stereo not drawn)	TGFb SMAD3 inh inconclusive | TGFb confirm inactive | HepG2 tox-2 inactive | TGFb CCL64 inh inactive | TGFb COP inh inactive
Cc1ccc(S(=O)(=O)N2CCN(C(=O)c3ccccc3Cc3ccccc3)CC2)c(C)c1	GLP1R inv ag inconclusive, TGFb SMAD3 inh 11µM | TGFb confirm 16µM | HepG2 tox-2 inconclusive | TGFb CCL64 inh inconclusive | TGFb COP inh inactive
O=C(COC(=O)CC(c1ccccc1)c1ccccc1)NCc1ccc(Cl)cc1	GLP1R inv ag 11µM, TGFb SMAD3 inh 11µM | TGFb confirm inconclusive | HepG2 tox-2 inconclusive | TGFb CCL64 inh inconclusive | TGFb COP inh inactive
NC(=O)c1ccsc1NC(=O)c1ccc(S(=O)(=O)N2CCCc3ccccc32)cc1	S2 tox inconclusive, ATXN2 expr inh inconclusive, GLP1R inv ag inconclusive, TGFb SMAD3 inh 11µM | TGFb confirm 5.2µM | HepG2 tox-2 inconclusive | TGFb CCL64 inh 16µM | TGFb COP inh inactive
N#C/C(=C(/O)COC(=O)Cc1c[nH]c2ccccc12)c1nc2ccccc2[nH]1	none
CC(=O)N1CCN(c2ccc(NC(=S)NC(=O)COc3ccc(C(C)(C)C)cc3)cc2)CC1	TGFb SMAD3 inh inconclusive | TGFb confirm 4.6µM | HepG2 tox-2 inconclusive | TGFb CCL64 inh inactive | TGFb COP inh inactive
Cc1cc(C)c(Cn2c3ccccc3c3cnn(CC(=O)N4CCCCC4)c(=O)c32)c(C)c1	none (no result: GLP1R ag)
CCOC(=O)N1CCc2c(sc3c2c(=O)n(-c2ccc(Cl)cc2)c(=O)n3CC(=O)Nc2ccccc2)C1	none (no result: GLP1R ag)
CC(C)C[C@H]1CNC(=S)N1C[C@H]1CCCN1C[C@H](CC(C)C)N1C[C@H](Cc2ccc(O)cc2)N(CCc2ccccc2)C1=S	S2 tox 7.1µM, ATXN2 expr inh inconclusive, GLP1R inv ag inconclusive, TGFb SMAD3 inh 7.1µM | TGFb confirm inconclusive | HepG2 tox-2 21µM | TGFb CCL64 inh 23µM | TGFb COP inh inactive
COc1ccc(Cl)cc1NC(=O)CSc1nnc(Cc2ccc(C)cc2)c(=O)[nH]1	GLP1R inv ag inconclusive, TGFb SMAD3 inh 8.9µM | TGFb confirm 21µM | HepG2 tox-2 inconclusive | TGFb CCL64 inh inactive | TGFb COP inh inactive
O=C(O)C1CCCC1	none (no result: S2 tox, ATXN2 expr inh, GLP1R inv ag, GLP1R ag)
Cc1nc(-c2ccc(S(=O)(=O)N3CCCN(CCc4ccccc4)CC3)s2)cs1	GLP1R inv ag inconclusive, TGFb SMAD3 inh 8.9µM | TGFb confirm 8.2µM | HepG2 tox-2 inconclusive | TGFb CCL64 inh inconclusive | TGFb COP inh inactive
COc1cc(OC)c(NC(=O)NCc2cccn2Cc2ccccc2)cc1Cl	S2 tox inconclusive, ATXN2 expr inh inconclusive, GLP1R inv ag inconclusive, TGFb SMAD3 inh 8.91µM (no result: GLP1R ag)
Cc1cc(NC(=O)CS(=O)(=O)c2cn(Cc3cccc(Cl)c3)c3ccccc23)no1	S2 tox inconclusive, GLP1R inv ag inconclusive, TGFb SMAD3 inh 18µM | TGFb confirm 12µM | HepG2 tox-2 inactive | TGFb CCL64 inh inactive | TGFb COP inh inactive
CCOC(=O)C1=C(C)N=c2s/c(=C\c3ccc(C(=O)O)cc3)c(=O)n2C1c1ccc(OC)cc1OC (stereo not drawn)	S2 tox inconclusive
COc1ccc(-c2ccc(OC)c(C3C4C=CCCC4(C)C(=O)N3Cc3ccccc3)c2)cc1 (stereo not drawn)	none (no result: S2 tox, ATXN2 expr inh, GLP1R inv ag, GLP1R ag)
Nc1ccc(N)c([N+](=O)[O-])c1	S2 tox inconclusive (no result: HepG2 tox-1, GLP1R inv ag, TGFb SMAD3 inh)
Cc1c(C(=O)N(C)Cc2nccs2)sc2ncnc(NCC3CCCO3)c12 (stereo not drawn)	none (no result: HepG2 tox-1, ATXN2 expr inh, GLP1R inv ag, TGFb SMAD3 inh, GLP1R ag)
COc1ccc(-c2cc(C(=O)N(C)CC(=O)Nc3cccc(F)c3)c3ccccc3n2)cc1	S2 tox inconclusive, GLP1R inv ag inconclusive, TGFb SMAD3 inh inconclusive | TGFb confirm 18µM | HepG2 tox-2 inconclusive | TGFb CCL64 inh inconclusive | TGFb COP inh inactive
CCN(CC)C(=O)[C@H]1C[C@H](CC(=O)NCc2cccc(C(F)(F)F)c2)C(=O)N2CCc3c([nH]c4ccc(Cl)cc34)[C@]12C	S2 tox inconclusive, HepG2 tox-1 13µM, ATXN2 expr inh inconclusive, GLP1R inv ag inconclusive, TGFb SMAD3 inh 10µM | TGFb confirm inconclusive | HepG2 tox-2 inconclusive | TGFb CCL64 inh 26µM | TGFb COP inh inactive
Cc1cccc(CNC(=O)Cc2csc3ccccc23)c1	GLP1R inv ag inconclusive (no result: S2 tox, ATXN2 expr inh, GLP1R ag)
COc1ccc(/C=C/C(=O)c2cc(F)ccc2OC(=O)c2ccccc2)cc1OC	S2 tox inconclusive, GLP1R inv ag inconclusive, TGFb SMAD3 inh 8.9µM | TGFb confirm inconclusive | HepG2 tox-2 inactive | TGFb CCL64 inh inconclusive | TGFb COP inh inactive
CCc1ccc2[nH]c(=O)c(CN(Cc3cccs3)Cc3nnnn3Cc3ccccc3)cc2c1	TGFb SMAD3 inh inconclusive (no result: S2 tox, ATXN2 expr inh, GLP1R inv ag, GLP1R ag)
S=C(NCCC(c1ccccc1)c1ccccc1)Nc1ccccc1Cl	GLP1R inv ag inconclusive, TGFb SMAD3 inh inconclusive
